For 10 compounds, growth results are on record in PubChem BioAssay (NCI).

The structures appear in SMILES notation. Compounds without any hit were thinned out: in the full panel of roughly 83,000, 20% have a hit.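 Growth was measured after 48 h exposure to one concentration of compound in 96-well plates. Values under 10 count as active.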 A number with no mark means an inactive call. Calls of active or inactive are those of the source.

What all share (experiment): NCI-60 one-dose screen, 48 h (100 = growth as untreated, 0 = no growth, -100 = all killed)
Assay [1] has as its system HCT-15 colon. Conditions: 10 µM unless noted.
Assay [2] deals with HT29 colon. The note with it: 10 µM unless noted.
Assay [3] concerns SNB-19 CNS. Conditions: 10 µM unless noted.
The test system of assay [4] is U251 CNS. Conditions: 10 µM unless noted.
The subject of assay [5] is PC-3 prostate. The note with it: 10 µM unless noted.
In assay [6] the test system is SK-MEL-5 melanoma. Conditions: 10 µM unless noted.
Assay [7] has as its system UACC-62 melanoma. The note with it: 10 µM unless noted.
Assay [8] has as its system LOX IMVI melanoma. The note with it: 10 µM unless noted.
Assay [9] deals with SK-MEL-2 melanoma. Conditions: 10 µM unless noted.
In assay [10] the test system is EKVX NSCLC. The note with it: 10 µM unless noted.
Assay [11] relates to SN12C renal. The note with it: 10 µM unless noted.
Assay [12] relates to UO-31 renal. Conditions: 10 µM unless noted.
Assay [13] deals with TK-10 renal. Conditions: 10 µM unless noted.
The subject of assay [14] is ACHN renal. The note with it: 10 µM unless noted.
Assay [15] concerns CAKI-1 renal. Conditions: 10 µM unless noted.
Assay [16] has as its system A498 renal. The note with it: 10 µM.
The test system of assay [17] is SK-MEL-28 melanoma. Conditions: 10 µM unless noted.
In assay [18] the test system is HL-60(TB) leukemia. Conditions: 10 µM unless noted.
For assay [19], the system named is CCRF-CEM leukemia. The note with it: 10 µM unless noted.
Assay [20] has as its system SNB-75 CNS. Conditions: 10 µM unless noted.

On to `O=C1C=C2C(=CCOC2O)O1` (configuration not stated), for which the growth is -8.81% (active) in [1]; -24.3% (active) in assay [2]; 84.1% in assay [3]; 74.8% in assay [4]; 33.9% in [5]; 78.7% in [6]. The growth is -14.2% (active) in assay [7]; 1.42% (active) in assay [8]; 10.4% in [9]; 103% in assay [10]; 35.1% in [11]; -11.6% (active) in assay [12]. In addition, the growth in assay [13] was -37.2% (active); in [14] it was -18.7% (active); in [15] it was -13.2% (active); in [16] it was 107%.

Consider `COP(=O)(OC)C(O)c1ccc(Cl)cc1` (configuration not stated), for which the growth in assay [1] was 102%; in assay [2], 96.1%; in assay [3] it was 110%; in [4], 104%; in assay [5], 94.3%; in assay [6], 98.7%. Further, the growth in assay [7] was 101%; in [8] it was 96.8%; in [17], 109%; in [10], 98.4%; in [11] it was 108%; in [12], 83.3%. Besides, the growth in assay [13] is 96.5%; in [16], 98.5%; in assay [18] it was 98.9%; in assay [19], 112%.

With `CCOP(=O)(Nc1ccc2c(c1)/C(=N/NC(N)=S)c1ccccc1-2)OCC`, the growth was 96.5% in [1]; 80.6% in [20]; 94.5% in assay [3]; 94.8% in assay [4]; 94.4% in assay [5]; 84.4% in assay [6]. In addition, the growth was 77.7% in assay [7]; 88.9% in [8]; 116% in assay [17]; 110% in assay [9]; 92.9% in assay [10]; 81.9% in [11]. Besides, the growth in [12] was 91.8%; in assay [13], 104%; in assay [14] it was 89.9%; in assay [15], 97.4%; in assay [16], 96.3%; in assay [19], 85.6%.

Turning to `CC[C@H](C)[C@H](NC(=O)C12C3C4C1C1C2C3C41NC)C(=O)N(C)[C@H](C[C@@H](OC(C)=O)c1nc(C(=O)N[C@@H](Cc2ccccc2)C[C@H](C)C(=O)OC)cs1)C(C)C` (some centres not stated), the growth in [1] is 18.4%; in assay [2], 2.58% (active); in assay [3], 49.6%; in [4] it was 11.6%; in [5] it was 21.2%; in assay [6], 3.34% (active). For the same compound, the growth was 15.7% in assay [8]; 58.1% in assay [17]; 43% in assay [9]; 40.7% in assay [10]; 36.5% in assay [11]; 51.1% in assay [12]. Moreover, the growth in assay [13] was 41.9%; in assay [14] it was 40.8%; in [15] it was 40.5%; in assay [16], -12.6% (active); in [19], 13.2%.

With `COc1ccc(/C=C\c2cc(OC)c(OC)c(OC)c2)c(NS(=O)(=O)c2ccc(C)cc2)c1O`, the growth was 15.1% in assay [1]; 17.4% in [2]; 48.1% in [3]; 20.7% in assay [4]; 36.3% in assay [5]; -42.3% (active) in assay [6]. Also, the growth in assay [7] was 53%; in [8], 18.3%; in assay [17] it was 61.7%; in assay [9], -6.34% (active); in assay [11], 35.6%; in assay [12] it was 53.4%. The growth was 65.2% in assay [13]; 23.7% in assay [14]; 19.8% in assay [15]; 9.18% (active) in assay [18]; 21.9% in assay [19].

For `CC1=C(O)[C@@](C)(CCCCC[C@H](C)CCCCc2ccc(O)cc2)OOC1=O`, the growth in assay [1] is 98.3%; in assay [2], 105%; in assay [3], 101%; in assay [4], 92.8%; in assay [5], 75.4%; in assay [6], 102%. Moreover, the growth in [7] is 79.2%; in assay [8], 69.8%; in [17] it was 114%; in assay [10], 95.4%; in assay [11], 88.5%; in [13] it was 129%. The growth in [14] is 97.5%; in [15] it was 80.6%; in assay [16], 119%; in [18] it was 84.4%.

`CC[C@]12C=CCN3CC[C@@]4(c5ccc(OC)cc5N(C)[C@H]4[C@@](O)(C(=O)OC)[C@@H]1OC(=O)CCCC[P+](c1ccccc1)(c1ccccc1)c1ccccc1)[C@@H]32`: the growth was 99.3% in [1]; 2.65% (active) in assay [2]; 12.7% in assay [3]; 10.9% in assay [4]; -72.9% (active) in assay [6]; -6.54% (active) in [7]. The growth is 18.5% in [8]; 12.5% in assay [17]; -41.6% (active) in assay [9]; 56.1% in assay [10]; 4.56% (active) in assay [11]; 81.9% in assay [12]. Besides, the growth in assay [13] is 48.6%; in assay [14], 93.1%; in [15] it was 85.9%; in assay [16], 52.2%; in assay [18] it was -63.5% (active); in [19], 15.6%.

In the case of `CCCCC1(CCC)C(=O)NC(=S)NC1=O`, the growth in assay [1] is 93.7%; in [2], 105%; in assay [4], 95.9%; in assay [5] it was 80.4%; in [6] it was 104%; in [7], 104%. For the same compound, the growth in [8] was 103%; in assay [17], 108%; in assay [9] it was 91.2%; in assay [10] it was 102%; in assay [12], 85.7%; in assay [13] it was 118%. Also, the growth in [14] was 94.8%; in assay [15], 97.2%; in assay [16], 129%; in assay [18], 95.5%; in assay [19], 115%.

Turning to `CC[S][Hg][Cl]`, the growth in assay [1] is 104%; in assay [20] it was 93.6%; in assay [3], 106%; in assay [4], 99.6%; in [5], 103%; in assay [6] it was 106%. In addition, the growth in assay [7] is 103%; in [8] it was 88.1%; in [17] it was 111%; in assay [9], 105%; in assay [10], 106%; in assay [11], 105%. For the same compound, the growth was 87.9% in assay [12]; 115% in assay [13]; 101% in assay [14]; 89.7% in [15]; 115% in assay [16]; 113% in assay [18]. Besides, the growth in assay [19] was 93.4%.

On to `Clc1cccc(N2COOC3(OOC2)C2CC4CC(C2)CC3C4)c1`, for which the growth was 94.6% in assay [1]; 85.2% in assay [2]; 101% in assay [3]; 35.8% in assay [4]; 86.5% in assay [6]; 93.3% in [7]. Besides, the growth in [8] is -63.4% (active); in [17], 114%; in assay [9], 98.3%; in [10], 94.2%; in assay [11] it was 76%; in assay [12], -89.6% (active). For the same compound, the growth in assay [13] was 40.9%; in [14], 62.1%; in [15], 76.4%; in assay [16] it was 110%; in assay [18], 20.2%; in assay [19] it was -32.7% (active).
